Screening data: PubChem, Broad Institute
Only a sample is shown.
aSyn 5UTR act: Activators working through SNCA 5'UTR binding (MLPCN) | activity score, % (tested at 7.5 µM), hits read low | AID 1814 | 7.1% of 300,000 active | alpha-synuclein 5'UTR reporter, activators screen; in the data active = activity score below about -60%
An asterisk follows results filed as active.

SMILES	aSyn 5UTR act
Cn1cc(SCC(=O)Nc2nccs2)c2ccccc21	-165.1*
Cc1cc(NO)nc(-c2ccc(Br)cc2)n1	-277.5*
COC(=O)c1ccc(-c2nc3ccc(C)cc3o2)cc1	-77.4*
Cc1ccc(C)c(C2NC(=O)c3ccccc3N2)c1 (stereo unspecified)	-69.7*
O=C(CSc1nnc(-c2ccco2)o1)N1CCCCC1	-95.0*
Clc1cccc(N/N=C(\Cc2nc3ccccc3[nH]2)c2ccccc2)c1	-102.1*
O=C(N/N=C/C(Br)=C/c1ccccc1)C1CC1	-195.2*
Cc1ccccc1-c1nc2ccccc2[nH]1	-134.2*
CC(C)(C)c1ccc(OCc2ccc(C(=O)Nc3cccnc3)o2)cc1	-169.5*
CCc1ccc(NC(=O)C(=S)NC2CCCCC2)cc1	-177.5*
N#Cc1ccccc1NC(=O)COC(=O)c1ccc2c(c1)OCCO2	-129.6*
Cc1occc1C(=O)NNC(=O)c1ccccc1C(=O)O	-73.9*
COc1ccc(NC(=O)c2ccccc2O)c(OC)c1	-204.8*
COc1ccccc1C(=O)Nc1ccc2ccccc2c1	-87.8*
CC1CCC/C(=C\Nc2ccc3c(c2)OCO3)C1=O (stereo unspecified)	-119.4*
Cc1ccc(OCC(=O)N2CCc3ccccc32)cc1	-121.2*
Cc1cc2nc(-c3ccc[nH]c3=O)[nH]c2cc1C	76.5
COc1ccccc1C(=O)NC(=S)N1CCCc2ccccc21	-167.0*
Cc1ccc(C(=O)Nc2cc3c(oc2=O)CCCC3=O)cc1	-65.1*
CCOc1c(OC(C)=O)ccc(/C=C/c2ccc3cccc(OC(C)=O)c3n2)c1[N+](=O)[O-]	-378.3*
CCCN(CCC)c1ccc(/C=C/c2ccc3cc(OCC)ccc3n2)cc1	-112.1*
CCOC(=O)c1ccc(N=c2scc(C)n2CC)cc1	-91.0*
COCCNC(=O)c1cc2c(s1)-c1ccc(Cl)cc1SC2	-103.9*
O=C(O)c1cccc(COc2ccccc2Cl)c1	103.3
COc1ccc(NC(=O)CSc2ccccc2)c(OC)c1	-100.5*
SMILES	aSyn 5UTR act
CCOc1ccc(/C=N/N(C)c2ccccc2)cc1OC	-249.7*
CCOc1ccccc1C(=O)Nc1nnc(CC)s1	-93.0*
CC(C)c1ccc(CNc2ncc(Br)cn2)cc1	-153.1*
Cc1ccc(-c2nc3ccccc3n3nnnc23)cc1	-249.5*
O=c1[nH]c2cc3c(cc2cc1CN(Cc1nnnn1C1CCCC1)C1CCCC1)OCCO3	-79.3*
Cc1cc(C)cc(NC(=S)N=Nc2c(O)n(C)c3ccc(S(=O)(=O)N4CCOCC4)cc23)c1	63.4
Cc1ccc2oc(-c3ccc(NC(=O)c4ccc5c(c4)OCO5)cc3)nc2c1	-104.9*
Clc1ccc(-c2noc(CCCc3ccccc3)n2)cc1	-97.3*
Cc1cccc(Cc2nnc(CCC(=O)N(C)CCc3ccccc3)o2)c1	-136.5*
Cc1cccc2sc(NNC(=O)c3cc(=O)c4ccccc4o3)nc12	-62.2*
CCCn1cnc2cc(NCc3cccc(OC)c3)ccc21	-141.0*
CSc1ccccc1OCc1cc(C(=O)N(C)Cc2cnccn2)no1	-96.9*
CC(C)Oc1ccc(C(=O)Nc2nnc(SCC(=O)N3CCOCC3)s2)cc1	97.7
COc1cccc(C2=CC(c3cccc(OC)c3OC)n3nnnc3N2)c1 (stereo unspecified)	-294.6*
COC1=C(Nc2ccc(O)cc2)C(=O)c2ccccc2C1=O	-109.5*
CC(C)c1ccc(OCC(=O)N2CCCCCC2)c(Br)c1	-132.0*
CCCC(C)C(=O)Nc1ccc2c(c1)OCCO2 (stereo unspecified)	-77.1*
CC(=O)c1ccc(Nc2c3c(nc4ccccc24)CCCC3)cc1	-195.3*
Cc1sc(NC(=O)c2cccs2)nc1-c1ccccc1	-199.2*
O=C(CSc1ccccn1)Nc1ccc2c(c1)oc1ccccc12	-122.4*
C=CCOc1c(Cl)cc(CNc2ccc(C)c(Cl)c2)cc1OC	84.6
CC(=O)N(C)c1ccc(NC(=O)/C=C/c2ccccc2Cl)cc1	-85.5*
COCCN(C(=O)c1ccco1)c1nnc(-c2ccc(F)cc2)s1	-91.9*
CC(C)(C)c1nnc(NC(=O)COc2ccc3c(c2)OCO3)s1	-80.5*
CN(C)c1ccc(C(=S)NC2CCCCC2)cc1	-111.2*
SMILES	aSyn 5UTR act
COC(=O)c1ccc(N=Cc2c(C(F)(F)F)[nH][nH]c2=O)cc1	-135.2*
COc1cccc2sc(Nc3nnc(-c4ccccc4Cl)o3)nc12	66.3
O=[N+]([O-])c1ccc(NCc2ccc(Cl)cc2)nc1	-104.9*
C/C(CC(=O)Nc1ccc(Cl)c(C(F)(F)F)c1)=N\NC(=O)c1ccccc1O	-82.1*
Fc1ccc(OCc2nnc(-c3ccccc3Br)o2)c(Cl)c1	-151.4*
N#C/C(=C/c1ccc(O)c(O)c1)c1nc2ccccc2[nH]1	-148.0*
CCN(CC)c1ccc(/C=N/N2CCOCC2)cc1	-151.5*
CCOc1ccccc1C(=O)Nc1ccc2nc3n(c(=O)c2c1)CCCCC3	-77.0*
Cc1cc(=O)oc2cc(NC(=O)c3ccccc3Cl)ccc12	-201.3*
N#Cc1ccccc1NC(=O)c1ccc2c(Cl)c3c(nc2c1)CCCC3	-219.2*
CCNC(=O)Nc1nc2ccccc2s1	-96.8*
C/C(=N\NC(=O)c1ccco1)c1ccc(NC(=O)c2ccccc2)cc1	-126.4*
O=C(Nc1cccc(O)c1)c1ccc(NC(=O)c2cccs2)cc1	-68.4*
Oc1ccc(CNc2ccc(F)cc2)c2cccnc12	75.6
N#C/C(=C\c1cccs1)c1nc2ccccc2[nH]1	-256.1*
O/N=C/c1ccc(OCc2ccccc2)c(Cl)c1	-104.4*
O=C(CCSc1nc2ccccc2s1)N/N=C/c1c(O)ccc2ccccc12	65.9
NC(=O)c1sc2nc(-c3cccnc3)ccc2c1N	-101.5*
C/C(=N\NC(=O)c1c(Cl)c(C)nn1C)c1cccc(NC(=O)COc2ccccc2)c1	-79.7*
O=C(Cc1ccccc1F)Nc1ccccc1-c1ccccc1	-85.2*
O=c1c2ccccc2cnn1-c1nc2ccccc2[nH]1	97.8
O=C(Nc1ccc(F)c(Cl)c1)N1CCCCCC1	-75.5*
COc1cccc(OCCNc2cc(N3CCOCC3)ccc2[N+](=O)[O-])c1	-78.1*
CCNS(=O)(=O)c1ccc(NC(=O)Nc2ccccc2OC)cc1	-79.2*
Cc1cnc(C(=O)Nc2ccccc2F)cn1	-91.4*
SMILES	aSyn 5UTR act
O=c1c(Cl)c(Cl)cnn1Cc1nnc(-c2ccc(Cl)cc2)o1	-179.2*
Oc1ccccc1CNc1ccc(OC(F)(F)F)cc1	-72.1*
Cc1cc(N2CCN(c3ccc([N+](=O)[O-])c4cccnc34)CC2)c2ccccc2n1	83.7
CC(C)(C)c1nnc(NC(=O)Nc2ccc(Cl)cc2)s1	-113.5*
Cc1cc2nc(-c3ccc(SCC(=O)Nc4ccc5c(c4)OCCO5)nc3)[nH]c2cc1C	-207.0*
COc1ccc(Nc2cnn(-c3nc4ccccc4s3)c(=O)c2Cl)cc1	-138.8*
CCN(CC)c1ccc(/C=N/NC(=O)c2cccc(S(=O)(=O)Nc3ccccc3OC)c2)c(O)c1	95.2
O=c1c2ccccc2nc2ccc(N3CCOCC3)nn12	-84.8*
N#Cc1cnc2nc(SCc3ccccc3)nn2c1	-149.4*
O=C(COc1ncnc2cc(Cl)ccc12)c1ccc2c(c1)OCCO2	-92.3*
CC(/C=N/Nc1ccc2nncn2n1)=C\c1ccccc1	-71.9*
Cc1ccc(OCc2cc(C(=O)N3CCN(C4CCCCC4)CC3)no2)cc1C	-62.3*
COC(=O)c1sccc1NC(=O)COc1ccc(C)cc1	-143.6*
CCOc1ccc(NC(=O)C(=S)NC2CCCCC2)cc1	-192.2*
O=C(Nc1ccccc1)OCCOc1ccccc1Br	-125.3*
